# Experimental data as given in PubChem BioAssay (NCATS).
# Records with an inconclusive call do not appear. Where a call stands in place of a potency, no number is given. The source made the active and inactive calls. The call rests on the fitted dose curve.
# Experiment: Cytotoxicity counterscreen for inhibitors of SARS-CoV-2 cell entry (AID 1645845); further: nearly all actives have a fitted effect of over 50% in size
# Settings: cell viability (SARS-CoV-2 entry assay cells); series mostly up to 57.1 µM; activity change, negative = cytotoxicity: at the top concentration
# Outline: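 ATP-content luminescence (ATPLite 1step, 15 min RT) read after 48 h compound exposure of Expi293F cells stably expressing human ACE2; normalized to cells-only wells and media-only wells.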
SMILES,outcome,Potency,"activity change, negative = cytotoxicity"
O=C(O)CCCCC1CCSS1 (stereo not given),inactive,–,–
O=C(NCCO[N+](=O)[O-])c1cccnc1,–,inactive,–
CC(=O)O[C@@H]1C(=O)O[C@@H]2[C@H]1OC(=O)[C@@H]2OC(C)=O,–,–,1.25% (inactive)
CCOC(=O)c1ccc(N)cc1,inactive,–,–
O=C(O)c1cc(=O)c2c(OCC(O)COc3cccc4oc(C(=O)O)cc(=O)c34)cccc2o1,–,inactive,–
CCCNC(C)C(=O)Nc1ccccc1C (stereo not given),–,–,-1.31% (inactive)
CNC[C@H](O)[C@@H](O)[C@H](O)[C@H](O)CO,inactive,–,–
CC(=O)N=c1sc(S(N)(=O)=O)nn1C,inactive,–,–
COc1cc(C(=O)NC2CCCNC2)cc(OC)c1OC (stereo not given),inactive,–,–
OCCOCCN1CCN(C2=Nc3ccccc3Sc3ccccc32)CC1,inactive,–,–
CCCCCCCCCCCC(=O)[O][Sn]([CH2]CCC)([CH2]CCC)[O]C(=O)CCCCCCCCCCC,inactive,–,–
CC(C)(Oc1ccc(Cl)cc1)C(=O)OCCCOC(=O)C(C)(C)Oc1ccc(Cl)cc1,–,–,2.09% (inactive)
CC(=O)SCC(CC(=O)c1ccc(C)cc1)C(=O)O (stereo not given),inactive,–,–
COc1c2occc2cc2ccc(=O)oc12,–,inactive,–
NS(=O)(=O)c1cc(C(=O)O)cc(N2CCCC2)c1Oc1ccccc1,–,–,-10.2% (inactive)
CC(=O)N(c1onc(C)c1C)S(=O)(=O)c1ccc(N)cc1,inactive,–,–
CC(=O)NC[C@H]1CN(c2ccc(N3CCOCC3)c(F)c2)C(=O)O1,–,inactive,–
CCOC(=O)[C@H](CCc1ccccc1)N[C@@H](C)C(=O)N1CCC[C@H]1C(=O)O,–,inactive,–
Cc1ccsc1/C=C/C1=NCCCN1C,inactive,–,–
CCOC(=O)[C@H](CCc1ccccc1)N[C@H]1CCCN2CCC[C@@H](C(=O)O)N2C1=O,inactive,–,–
